This is a sample that favours compounds with a hit; in the whole collection about 5.2% have one here.
Tau fluor counter – counter-screen for tau fibril formation inhibitors; tau K18 P301L Alexa594 fluorescence, heparin fibrillization; Potency, µM (top dose mostly 57.7 µM), for the others: top-dose activity change, negative = decrease; 0.93% of 280,000 active; AID 1463; note: potency is the fitted concentration of half-maximal effect; nearly all actives have a fitted effect of over 55% in size
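Human tau K18 P301L (15 uM unlabeled, 0.24 uM Alexa 594-labeled) in 100 mM sodium acetate pH 7 with 20 uM heparin, 6 hr at 37 C. ThT 30 uM added, 1 hr ambient; Alexa 594 FP and total fluorescence read at 555/632 nm.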
Sfp inh – blocks B. subtilis Sfp PPTase activity; Q9F4F7; Biochemical Sfp PPTase activity, qHTS; Potency, µM, for the others: largest response in the series, negative = inhibition, hits mostly inhibitors; 3.5% of 310,000 active; AID 1490;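 note: the enzyme is Sfp with the accession as filed and its product quenches rhodamine fluorescence; potency is the fitted concentration of half-maximal effect; 0% = enzyme reaction without inhibitor and -100% = no enzyme wells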
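With Hepes-Na pH 7.6 buffer containing 10 mM MgCl2, Sfp (15 nM) modified BHQ-2-YbbR (12.5 uM) using rhodamine-CoA (5 uM). Two reads 30 minutes apart at 525/598 nm yielded each well's rate.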
Tau fibril FP – inhibitors of human tau fibril formation. P10636. AID 1468. K18 P301L tau heparin fibrillization, Alexa594 FP, 6 h. Potency, µM (titrated, usually from 57.7 µM), without a hit: at the top dose activity, negative = inhibition, most hits filed as inhibitors. 0.39% of 280,000 active; note: potency is the fitted concentration of half-maximal effect; nearly all actives have a fitted effect of over 55% in size
Target sequence (P10636 561-689 P618L limits assumed): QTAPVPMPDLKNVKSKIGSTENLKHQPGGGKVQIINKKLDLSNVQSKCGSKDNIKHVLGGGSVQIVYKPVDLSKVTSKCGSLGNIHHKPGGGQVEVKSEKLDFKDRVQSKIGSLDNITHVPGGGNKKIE
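K18 P301L tau (15 uM unlabeled/0.24 uM Alexa 594-labeled, final) + compound + heparin 20 uM final; 100 mM NaOAc pH 7; 6 hr 37 C; ThT 30 uM final added, 1 hr RT; FP ex 555/em 632 nm.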
Coupling enz – inhibits coupling enzyme system, counter-screen for aldolase hits. activity change, negative = inhibition, % at 58.2 µM, hits read low. AID 2472. coupling enzyme system counterscreen, AmpLite Red fluorescence. 0.67% of 290,000 active; in the data active = activity change below about -30%
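Coupling enzymes only (glyceraldehyde-3-phosphate) + compound, at 57.5 uM final, 10 min RT; add substrate/coupling/AmpLite Red mix, 20 min RT; fluorescence ex 525/em 598 nm. Actives flag coupling-system interference.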
Tau ThT inhib – blocks human tau fibril formation measured by thioflavin T; P10636; recombinant tau K18 P301L, heparin-induced fibrillization, ThT fluorescence; Potency, µM (doses to about 57.4 µM), for the others: at the highest dose activity, negative = inhibition, most hits filed as inhibitors; 2.1% of 270,000 active; note: potency is the fitted concentration of half-maximal effect; nearly all actives have a fitted effect of over 55% in size
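Fibril formation assay: tau K18 P301L at 15 uM with trace Alexa 594 label, heparin inducer 20 uM, pH 7 sodium acetate buffer, 37 C for 6 hr; endpoint ThT signal.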
* marks the source's active call; other numbers are inactive results; ! = not confirmed by another sample; [ ] = remark or other dose. Unless noted, calls come from the whole dose curve; as a rule, active = well fitted curve in the direction sought with a large enough effect; inconclusive = small, poorly fitted or top-dose-only effect, or another doubt; inactive = no such curve, though single readings can be large; an effect the other way counts as inactive or inconclusive. Unless noted, % is set by controls: 0 for no effect and ±100 for the full control effect.

`Cc1ccc(C)c(N2CCN(C(=O)CSCc3ccccc3Cl)CC2)c1` gave Tau fluor counter -11%, Tau fibril FP -5% and Tau ThT inhib inconclusive.
`Cc1ccc(NC2(c3ccccc3)C(=O)c3ccccc3C2=O)cc1F` gave Tau fluor counter inconclusive, Tau fibril FP -6% and Tau ThT inhib -17%.
CC(=O)Nc1ccc(-c2csc(N/N=C(/C)c3ccccc3)n2)cc1 was read as Tau fluor counter 11µM*[quencher], Sfp inh 40µM*, Tau fibril FP inconclusive and Coupling enz 1.
Screening O=c1cc(CSc2nnc(Nc3ccccc3)s2)nc2sccn12 returned Tau fluor counter -10%, Sfp inh 1%, Tau fibril FP 4%, Coupling enz -11 and Tau ThT inhib -12%.
Screening COc1cc(NS(=O)(=O)c2ccc(NC(=S)Nc3ccccc3)cc2)nc(OC)n1 returned Sfp inh -1%.
Cc1ccc(S(=O)(=O)c2c(O)cc(C)c(NS(=O)(=O)c3ccc(Cl)cc3)c2C)cc1 was read as Tau fluor counter -29%, Tau fibril FP inconclusive and Tau ThT inhib 9%.
Screening CCCC12CN3CC(CCC)(CN(C1)C3c1c(C)[nH]c(=O)[nH]c1=O)C2=O (stereo not drawn) returned Tau fluor counter -6%, Tau fibril FP 0% and Tau ThT inhib -4%.
`CCOC(=O)N1C/C(=C\c2ccccc2)C(=O)/C(=C/c2ccccc2)C1` gave Tau fluor counter -10%, Sfp inh -19%, Tau fibril FP inconclusive, Coupling enz -1 and Tau ThT inhib 14µM*.
For COC(=O)c1ccc(C2=NOC(C)(c3sc(-c4ccccc4)nc3C)C2)cc1 (stereo not drawn) the results were Tau fluor counter 6%, Sfp inh 18%, Tau fibril FP 0%, Coupling enz -1 and Tau ThT inhib 4%.
For CCCCCCCC/C=C\CCCCCCCC(=O)NCCc1ccc(O)c(O)c1 the results were Tau fluor counter 14µM*![quencher], Sfp inh 9%, Tau fibril FP inconclusive, Coupling enz -14 and Tau ThT inhib inconclusive.
`Cc1cc(C)cc(OC(=O)CS(=O)c2ccc(C(F)(F)F)cc2[N+](=O)[O-])c1` (stereo not drawn) gave Tau fluor counter inconclusive, Sfp inh 6%, Tau fibril FP inconclusive, Coupling enz -27 and Tau ThT inhib 13µM*.
CCN(Cc1ccccc1)c1ccc(/C=N/NS(=O)(=O)c2ccc(C)c([N+](=O)[O-])c2)cc1 was read as Tau fluor counter 7.1µM*[quencher], Sfp inh inconclusive, Tau fibril FP inconclusive, Coupling enz 1 and Tau ThT inhib inconclusive.
For CCCn1c(C)nc2cc(Cl)c(N3CCN(c4nc(-c5ccc(C)cc5)cs4)CC3)cc21 the results were Sfp inh -8% and Coupling enz 0.
For Cc1ccccc1Nc1nc(-c2sc(NC(=O)c3ccco3)nc2C)cs1 the results were Tau fluor counter inconclusive, Sfp inh 14µM*, Tau fibril FP 4%, Coupling enz -19 and Tau ThT inhib inconclusive.
For Cc1ccc(/C=N/N2CCN(Cc3ccc(Cl)cc3)CC2)o1 the results were Tau fluor counter -3%, Sfp inh 25µM*, Tau fibril FP -1%, Coupling enz 0 and Tau ThT inhib -7%.
COc1ccccc1Nc1ncc(-c2cccs2)s1 was read as Tau fluor counter 16µM*[quencher], Sfp inh -27%, Tau fibril FP -8%, Coupling enz 1 and Tau ThT inhib 14µM*.
`CCC[C@@H]1C[C@@]1(CCC)[C@@H](NC(=O)Oc1ccccc1)c1ccc(C(=O)OC)cc1` gave Tau fluor counter -3%, Sfp inh 13%, Tau fibril FP 1%, Coupling enz -3 and Tau ThT inhib 0%.
Screening CC(C)OCCCn1c(=O)c2ccccc2n2c(-c3ccc(F)cc3)nnc12 returned Tau fluor counter -14%, Tau fibril FP 2% and Tau ThT inhib -7%.
Screening CCOc1ccc(OC(=O)c2sc3ncn(Cc4cccc(F)c4)c(=O)c3c2C)cc1 returned Tau fluor counter -27%, Tau fibril FP inconclusive and Tau ThT inhib -14%.
`O=[N+]([O-])c1ccccc1/C=N/n1c(C(F)(F)F)n[nH]c1=S` gave Tau fluor counter -5%, Sfp inh 22µM*, Tau fibril FP -2%, Coupling enz -8 and Tau ThT inhib inconclusive.
Screening O=C1C=C(NCc2ccccc2)c2ccccc2C1=O returned Tau fluor counter -25%, Sfp inh 22µM*, Tau fibril FP inconclusive, Coupling enz -87* and Tau ThT inhib 14µM*.
For O=C(O)c1ccc(NS(=O)(=O)c2ccc3c(c2)C2C=CCC2C(c2ccccc2F)N3)cc1 (stereo not drawn) the results were Tau fluor counter inconclusive, Sfp inh 10µM*, Tau fibril FP inconclusive, Coupling enz -1 and Tau ThT inhib 32µM*.
O=C(Nc1ccc(Br)cc1)c1cccc(C(=O)Nc2ccc(Br)cc2)c1 was read as Tau fluor counter -12%, Tau fibril FP -18% and Tau ThT inhib 6%.
`COCCNC(=S)N/N=C/c1ccc(N2CCOCC2)cc1` gave Tau fluor counter -3%, Sfp inh -27%, Tau fibril FP -4%, Coupling enz -6 and Tau ThT inhib 1%.
N#C/C(=N\Nc1cc(Cl)cc(Cl)c1)c1nnc2n1CCCCC2 was read as Tau fluor counter -3%, Sfp inh inconclusive, Tau fibril FP -1%, Coupling enz 3 and Tau ThT inhib 0%.
`CCOC(=O)c1c(NC(=O)COc2ccc(Cl)cc2Cl)sc2c1CCCCC2` gave Tau fluor counter 1%, Tau fibril FP 0% and Tau ThT inhib 4%.
Screening CC(=O)Nc1nc2cc3c(cc2s1)OCO3 returned Tau fluor counter 5%, Sfp inh 7%, Tau fibril FP 8%, Coupling enz 0 and Tau ThT inhib -5%.
For Cc1c(Br)cc(C(=O)O)c(C)c1C the results were Tau fluor counter 10%, Sfp inh 10%, Tau fibril FP 8%, Coupling enz 3 and Tau ThT inhib -1%.
`O=C(O)c1ccc(Nc2cc(Cl)c3nonc3c2[N+](=O)[O-])cc1` gave Tau fluor counter inconclusive, Sfp inh 35µM*, Tau fibril FP -2%, Coupling enz -4 and Tau ThT inhib 7.1µM*.
Screening O=C(Cc1ccccc1[N+](=O)[O-])NCc1ccncc1 returned Tau fluor counter -17%, Sfp inh 13%, Tau fibril FP 5%, Coupling enz 0 and Tau ThT inhib -12%.
`Cc1ccc(SCc2nc3ccccc3n2CC(=O)Nc2ccccc2)cc1` gave Tau fluor counter -24%, Sfp inh 50µM*, Tau fibril FP 11%, Coupling enz 1 and Tau ThT inhib -12%.
c1ccc(C[n+]2csc3ccccc32)cc1 was read as Tau fluor counter -21%, Sfp inh 18µM*, Tau fibril FP -14%, Coupling enz -4 and Tau ThT inhib inconclusive.
